Assay outcomes (PubChem)
The list is not random: actives were taken first. Their share in the collection is about 19%.
IL-1B inflam inh – inflammasome signaling inhibition, IL-1 beta readout; 360,000 compounds, 4.7% hits; THP-1 LPS/ATP IL-1B secretion, AlphaLISA, 16 h; stronger effect = lower value; activity change, % at 57.5 µM; AID 743279; in the data active means activity change below about -50%; inconclusive means mostly about -30% to -49%
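Secreted IL-1B measured by AlphaLISA bead assay after 16 h compound exposure of THP-1 cells; compounds (final up to 57.5 uM) added 1 h before LPS (250 ng/mL) and ATP (1.25 mM) stimulation; lower signal means less secretion.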
DT40 TDP1 no CPT – qHTS for Inhibitors of human tyrosyl-DNA phosphodiesterase 1 (TDP1): qHTS in cells in absence of CPT; 420,000 compounds, 15% hits; Potency, µM (series often up to 46.2 µM), without a hit: top-dose activity change, negative = growth inhibition, usual class: inhibitors; DT40 Tdp1-/- hTDP1 cells, no CPT, ATP luminescence, 48 h; AID 686978, 2013; further: potency means the concentration at half of the fitted maximal effect; nearly all actives have a fitted effect of over 55% in size
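Readout: luminescence from CellTiter-Glo after 30 min in the dark at RT. Cells: DT40 Tdp1-/- with stable hTDP1, 400/well. Exposure: compounds alone, ≥48 hr, 37 °C.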
HT1080 IDH1KD tx – HT-1080 IDH1 knockdown cell toxicity (counter line) | HT-1080 IDH1 knockdown viability, ATP luminescence, 48 h | Potency, µM (highest dose often 46.1 µM), for the others: top-dose activity, negative = toxicity, most hits filed as cytotoxic | 360,000 compounds, 2% hits | AID 686971;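 further: potency means the concentration at half of the fitted maximal effect; 0% = DMSO wells and -100% = cell-free medium wells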
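Assay cells: HT-1080 with IDH1 knockdown, 750 per well, RPMI/5% FBS. Exposure: 48 h at 37 °C following 2 h pre-incubation. Read: CellTiter-Glo luminescence; fitted concentration-response, curve class assigned.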
ELG1 repair inh – inhibitors of ELG1-dependent DNA repair in HEK293T cells; HEK293T ELG1-luciferase reporter, luminescence, 16 h; DNA damage induced by 5-fluorouridine; Potency, µM (highest dose often 46.1 µM), for inactives: top-dose activity change, negative = inhibition, actives largely listed as inhibitors; 330,000 compounds, 2.3% hits; AID 504467; further: potency means the concentration at half of the fitted maximal effect; nearly all actives have a fitted effect of over 55% in size
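Step one: seed 2,000 cells per well. Step two: pin-transfer compound or DMSO alongside 5-fluorouridine. Step three: incubate 16 hr, 37 °C, 5% CO2. Step four: add ONE-Glo, wait 30 min, read luminescence.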
TDP1 cell CPT – growth inhibition of DT40 Tdp1-/-;hTDP1 cells with camptothecin (screen for TDP1 inhibitors) | chicken DT40 Tdp1-/-;hTDP1 cells + 20 nM CPT, ATP luminescence, 48 h | Potency, µM (top dose mostly 46.2 µM), without a hit: at the top dose activity change, negative = growth inhibition, most hits filed as inhibitors | 420,000 compounds, 12% hits; further: potency means the concentration at half of the fitted maximal effect; nearly all actives have a fitted effect of over 55% in size
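Chicken DT40 Tdp1-/- cells stably complemented with human TDP1 were seeded at 400 cells/well in medium containing 20 nM camptothecin, exposed to pin-transferred compounds, and grown at 37 °C for at least 48 hr. Viability was read as ATP luminescence.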
HT1080-NT tox – kills 2HG-producing HT-1080-NT fibrosarcoma cells; HT-1080-NT fibrosarcoma viability, CellTiter-Glo ATP luminescence, 48 h; Potency, µM (highest dose often 46.1 µM), for inactives: at the highest dose activity, negative = less viability, hits mostly cytotoxic; 360,000 compounds, 1.6% hits; AID 686970;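 further: NT is the 2HG producing partner of a matched IDH1 knockdown line; potency means the concentration at half of the fitted maximal effect; 0% = DMSO-treated cells and -100% = media-only wells without cells; nearly all actives have a fitted effect of over 55% in size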
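Compounds were tested in concentration-response format on HT-1080-NT cells for 48 hours at 37 degrees C. Cell viability came from CellTiter-Glo luminescence; curves were classified by r2, response magnitude and activity.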
An asterisk follows results filed as active; ? = inconclusive; . = no result shown; [ ] = another dose, or the depositor's remark. Unless noted, the call rests on the fitted dose curve; in most records, active means well fitted curve in the direction sought with a large enough effect; inconclusive means small, poorly fitted or top-dose-only effect, or another doubt; inactive means no such curve, though single readings can be large; an effect the other way counts as inactive or inconclusive. Unless noted, on the % scale 0 is the no-effect control and ±100 the full control effect.

SMILES | IL-1B inflam inh | DT40 TDP1 no CPT | HT1080 IDH1KD tx | ELG1 repair inh | TDP1 cell CPT | HT1080-NT tox
CN(CC(=O)Nc1ccc(F)c(F)c1F)C(=O)C1CCCO1 (stereo unspecified) | -12.7 | -0.5% | 1.7% | -2.3% | 0.4% | -0.6%
O=C(CCCN1C(=O)/C(=C/c2cccc(Br)c2)SC1=S)NCCCN1CCOCC1 | -96.4* | ? | ? | ? | 25.9µM* | ?
CCOC(=O)c1ccc(N2C(=O)c3[nH]nc(-c4ccccc4)c3C2c2ccc(CC)cc2)cc1 (stereo unspecified) | . | 18.4µM* | . | . | 20.6µM* | .
CSc1nc2sc3c(c2c(=O)n1C)CCC(C)C3 (stereo unspecified) | 25.1 | ? | -1.7% | ? | -5.4% | 4.9%
CCOc1ccc(N2C(=O)C(Cl)=C(Nc3ccccc3O)C2=O)cc1 | -9.5 | 12.6µM* | -26.9% | ? | 20.6µM* | -17.7%
CSc1ccc2nnc(-c3ccc(C)cc3)n2n1 | . | 11.2µM* | . | . | ? | .
Nc1nc(SCc2cccnc2)c2ncn(C3OC(CO)C(O)C3O)c2n1 (stereo unspecified) | -2.9 | -3.2% | 8.3% | . | -13.3% | 21.4%
CC(C)(C)c1ccc(C(=O)C=[N+]=[N-])cc1 | 7.8 | 14.6µM* | 19.2% | ? | 25.9µM* | 17.1%
COc1ccc(/C=C(\C#N)C(=O)OCCNC(=O)c2ccncc2)cc1 | -17.5 | 0.4% | -3.2% | -11.9% | 7.4% | -2.9%
Fc1ccc(N2CCN(c3ncnc4c3nc3n4CCCC3)CC2)cc1 | . | ? | . | . | -29.0% | .
O=S1(=O)CCN(C2CCCCCCC2)CC1 | 14.8 | 3.4% | 10.9% | . | -2.0% | 13.3%
O=[N+]([O-])c1ccccc1S(=O)(=O)Nc1ccc(S(=O)(=O)Nc2nccs2)cc1 | -15.7 | 16.4µM* | -26.3% | -7.7% | ? | -23.3%
O=C(c1csnn1)N1CCC2(CC1)CN(c1ccncc1)C2 | . | -23.1% | . | . | -4.3% | .
O=C(/C=C/c1cn(CC(O)CN2CCOCC2)c2ccccc12)c1cccs1 (stereo unspecified) | . | . | . | 7.9% | . | .
C[C@]12c3[nH]c4cc(-c5ccco5)ccc4c3CCN1C(=O)[C@@H](CC(=O)NCCCn1ccnc1)C[C@@H]2C(=O)N1CCCCC1 | ? | -9.4% | -7.4% | -1.1% | ? | -2.8%
COc1ccccc1CCn1cnc(-c2ccc(Br)cc2)c1C(C)C | 0.0 | 18.4µM* | 23.1µM* | . | 14.6µM* | 23.1µM*
CCN(CC)CCNC(=O)c1nn(-c2ccc(Cl)cc2)c2c1CCc1cc(OC)ccc1-2 | -102.9* | 20.6µM* | ? | . | ? | -6.4%
S=c1nc(-c2ccccc2)[nH]c2ccccc12 | 10.0 | -25.2% | -12.4% | -6.4% | ? | -21.0%
Cc1ccc(N(Cc2ccco2)C(=O)c2ccc(N3CCCCC3)c([N+](=O)[O-])c2)cc1 | -22.5 | 5.8µM* | ? | -12.8% | 20.6µM* | -9.6%
COc1ccccc1CN(Cc1nc2ccccc2c(=O)[nH]1)C(=O)Nc1ccccc1 | -6.2 | 3.55µM* | 5.8% | ? | 3.55µM* | -11.0%
O=C(CN1CC[n+]2c(-c3cccs3)csc21)c1ccc(Br)cc1 | ? | 3.66µM* | -1.7% | ? | 1.84µM* | -6.4%
Cc1cc(NC2CCCC2)n2nc(C)c(-c3ccccc3)c2n1 | -74.1* | ? | -23.5% | 0.6% | ? | -4.1%
CCOC(=O)C1(CCCc2ccccc2)CCN(C(=O)CCOC)CC1 | 0.0 | ? | -7.1% | -12.8% | -0.2% | -9.8%
Cc1scc(-c2n[nH]c(=S)n2C(C)c2ccccc2)c1C (stereo unspecified) | 8.2 | 16.4µM* | 3.3% | -0.5% | ? | 8.4%
O=C(COC(=O)CCc1ccc(S(=O)(=O)N2CCOCC2)cc1)NC(=O)NC1CCCCC1 | 9.3 | -3.0% | 7.7% | 5.7% | 14.5% | 5.0%
SMILES | IL-1B inflam inh | DT40 TDP1 no CPT | HT1080 IDH1KD tx | ELG1 repair inh | TDP1 cell CPT | HT1080-NT tox
COc1cc2ncnc(NCc3ccccc3Cl)c2cc1OC | -8.8 | 13µM* | 17.1% | ? | 20.6µM* | 12.4%
CCNC(=O)COC(=O)C1C(C(=O)OCC)=C(C)NC(C)=C1C(=O)OCC | 0.0 | 0.1% | 13.6% | -7.1% | 0.5% | 16.0%
COc1ccc(C)c2sc(NC(=O)CCS(=O)(=O)c3ccccc3)nc12 | -90.4* | 16.4µM* | ? | ? | 23.1µM* | -9.5%
CCCC1=Nc2cc(C(=O)NCCc3ccccc3)ccc2Sc2ccc(C)cc21 | . | 6.51µM* | . | . | 4.61µM* | .
CC1CCCN(C(=O)C2CC(=O)N(c3ccc(Cl)cc3)C2)C1 (stereo unspecified) | -6.1 | ? | -3.6% | -0.7% | -1.0% | 13.1%
Cc1cc(C)c(S(=O)(=O)Nc2nnc(C)s2)c(C)c1 | 11.7 | 18.4µM* | -0.9% | 8.0% | 14.6µM* | -1.2%
S=C(NCc1ccc(Cl)cc1)Nc1ccc(Cl)cc1Cl | -0.6 | ? | -5.8% | 11.1% | -13.9% | -16.9%
CCOc1ccc(NS(=O)(=O)c2cc(NC(=O)C3CC3)ccc2C)cc1Br | -71.0* | 20.6µM* | -16.0% | -4.0% | ? | -2.9%
CC1=NOC(=O)/C1=C/c1ccc(O)c(Cl)c1 | -11.6 | 9.2µM* | 2.7% | -9.5% | ? | 20.1%
Cc1sc(NC(=O)Cc2ccc3c(c2)OCO3)nc1-c1ccc2c(c1)CCN2C(=O)c1ccccc1F | ? | 8.2µM* | ? | ? | 18.4µM* | -9.6%
COc1ccc(-c2nc3ccc(NC(=O)COC(C)=O)cc3c(=O)n2Cc2ccccc2)cc1COc1ccc(NC(C)=O)cc1 | . | 11.2µM* | -7.3% | . | ? | -12.7%
Cc1[nH]c2ccccc2c1C(=O)C(=O)N1CC=C(c2ccccc2)CC1 | -13.7 | 23.1µM* | 20.6µM* | ? | 14.6µM* | ?
Cc1ccc2c(c1)nnn2C1CCN(S(=O)(=O)c2ccc(C(=O)N3C(C)CCCC3C)cc2)CC1 (stereo unspecified) | -67.5* | 9.2µM* | -22.8% | ? | 9.2µM* | ?
